Source: PubChem
This excerpt belongs to a sample that is enriched for hits.
Tgondii IFNg – T. gondii growth inhibition under IFN-gamma | Toxoplasma gondii growth in IFN-gamma-treated host cells; active compounds read low | activity change, negative = inhibition, % (no concentration beside the values) | hit rate 3.8% among 69,000 | AID 1259416; in the data active = activity change below about -70%, passing the limit was not always enough;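 also: host cells are HeLa cells infected with Toxoplasma gondii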
Starred values were filed as active, the others as inactive; ! = not confirmed by another sample.

SMILES	Tgondii IFNg
C[C@@H](Oc1cc(-c2cnn(C3CCNCC3)c2)cnc1N)c1c(Cl)ccc(F)c1Cl	-78*
CCN1Cc2ccccc2C2(CCN(C(=O)c3cnc[nH]3)CC2)C1	5
O=c1[nH]nc(SCc2ncc(C(F)(F)F)cc2Cl)n1-c1ccccc1	16
NNC(=S)Nc1cc(C(F)(F)F)ccc1Cl	28
Clc1ccc(-c2csc(-c3ccc(-n4cncn4)nc3)n2)cc1	4
Cc1nn(Cc2nc(-c3ccc(NC(=O)c4cc(F)cc(F)c4)cc3)oc2C)c(C)c1C	15
Cc1cc(C(=O)Nc2ccc3c(c2)C(=O)N(C)[C@H]2CC[C@H](CC(=O)NCc4ccc(-c5ccccc5)cc4)O[C@H]2CO3)no1	-62
CN(C)CC1(O)CCCN(C(=O)c2ccc3ccccc3n2)C1 (centres undefined)	1
c1ccc2sc(CCc3nc4ccccc4s3)nc2c1	324
CCCCC(=O)Nc1ccc(NC(=O)c2ccnc(C(C)C)n2)cc1C	-9
O=C(Nc1cccc(Cl)c1)N[C@H]1CC[C@@H](CCn2cc(Cc3ccccc3)nn2)O[C@@H]1CO	-41
COCC1CN(CC2CC2)Cc2nnn(C)c21 (centres undefined)	125
C[C@@H]1CC=CC[C@@H](c2cccc(Cl)c2)NC(=O)[C@@H](Cc2ccccc2)N(C)C(=O)c2ccccc2O1 (mixture of isomers)	-63
O=c1[nH]c2ccccc2n1C1CCN(S(=O)(=O)NCc2ccccc2)CC1	-11
CC(NC(=O)CCc1ccc2c(ccn2C)c1)c1cccnc1 (centres undefined)	57
CC(C)CCN1C2(CCN(Cc3nccs3)C2)c2ccccc2S1(=O)=O (centres undefined)	-96*
CC(C)CC(=O)Nc1ccc(S(=O)(=O)N2CCC3(CC2)Nc2ccccc2-n2cccc23)cc1	1
Cn1ccnc1CN1CCC2(COCCN(C(=O)c3ccoc3)C2)C1 (centres undefined)	0
Cc1cc(C)c2c(CC(=O)N3CCC(O)(Cn4ccnc4C)CC3)coc2c1	-2
Cc1ccc(C2(CNC(=O)c3sc(Cc4ccccc4)nc3C)CCOCC2)cc1	-2
CC(C)(C)n1ccc(C(=O)N2C[C@@H](C(=O)O)C[C@@H](C(=O)NC3CC3)C2)c1	-49
CCc1ccc(NS(=O)(=O)c2cc3c4c(c2)CCN4C(=O)CC3)cc1	-5
c1ccc(CCn2nnnc2C(c2ccccn2)N2CCC(Cc3ccccc3)CC2)cc1 (centres undefined)	-36
O=C(O)CC1CCC2(CC1)CCN(C(=O)CC1CCCC1)CC2	-65
CC1CCN(S(=O)(=O)c2ccc3c(ccc(=O)n3CC(=O)NC3CC3)c2)CC1	-5
SMILES	Tgondii IFNg
COc1cccc(-c2nc3c(s2)CN(S(=O)(=O)c2ccccc2C)CC3)c1	-107*
CC(C(=O)NC1CC2CCC1C2)N(c1ccc(Oc2ccccc2)cc1)S(C)(=O)=O (centres undefined)	-43
Cc1c(C#N)c(NC(=O)c2cccs2)n(Cc2cccs2)c1C	13
CCS(=O)(=O)N1C[C@H](OCc2cccnc2)[C@@H]2COC[C@@H]21	99
CCOc1ccc(S(=O)(=O)NCc2nc(-c3ccccc3)oc2C)cc1	-3
COc1ncccc1-c1ccc(NC(=O)c2cccnc2)c(C)c1	-85*
O=C(O)c1ccc(-c2cccc(-n3cccn3)c2)o1	-45
O=C(NCCc1csc(-c2ccccc2)n1)c1ccc(C(F)(F)F)cc1	460
COc1cccc(CNC(=O)COc2nc(C)nc3ccccc23)c1OC	3
CC(C)NC(=O)N1CCN(Cc2ccncc2)c2ncccc2C1	-39
Cc1nn(-c2cc(N3CCOCC3)ncn2)c(C)c1CCC(=O)NC1CCCCC1	3
COc1cc(NC(=O)CN2CCC(n3nc(C)cc3C)C2)cc(OC)c1 (centres undefined)	-3
CCCC(=O)N1CCCC1c1ncc(C(=O)Nc2ccccc2OC)c(C)n1 (centres undefined)	-8
COc1cc(COc2ccc3c(C)c(Cc4ccccc4)c(=O)oc3c2)cc(OC)c1OC	-13
Oc1ccc(-c2nccn2-c2ccc(CN3CCCC3)cc2)cc1O	-1
CCCCCCCC(=O)OCC(=O)[C@@]1(O)CC[C@H]2[C@@H]3CCC4=CC(=O)CC[C@]4(C)[C@H]3[C@@H](O)C[C@@]21C	-5
CCn1cc(S(=O)(=O)NCC(c2ccc3c(c2)OCO3)N(C)C)cn1 (centres undefined)	124
Cc1nc(-c2ccc(Cl)cc2)cs1	-1
Cc1ccc(NS(=O)(=O)c2cc3c4c(c2)CCN4C(=O)CC3)cc1C	-95*
FC(F)(F)c1cc(C2CCNCC2)nc(-c2ccsc2)n1	-25
CC(C)CC(=O)Nc1ccc2c(c1)CCC(=O)N2CC(C)C	-15
Cc1ccc(S(=O)(=O)Nc2ccc3c(c2)C(=O)N([C@H](C)CO)C[C@@H](C)[C@H](CN(C)S(=O)(=O)c2cccs2)OCCCC[C@H](C)O3)cc1	-131*
CC1(C)CC(=O)c2c(nc3ccccc3c2N)C1	23
O=c1[nH]c(=O)n([C@H]2C[C@H](O)[C@@H](CO)O2)cc1C(F)(F)F	-77*!
CO[C@H]1CC[C@@H]2[C@H]1OCCN2S(=O)(=O)c1c(C)nn(C)c1C	-2
SMILES	Tgondii IFNg
CC(C)(C)c1nc2ccccc2c2nnc(SCC(=O)c3ccc4c(c3)OCCO4)n12	1
Cc1cccc(CNc2nc(-c3nnc(-c4ccc(F)cc4)o3)nc3ccccc23)c1	-101*
CCc1ccc(NC(=O)N2CCC3(CC2)Nc2cc(C)ccc2-n2cccc23)cc1	19
O=C(CSc1nc2ccccc2o1)Nc1nnc(SCc2ccccc2)s1	48
CCn1cc(-c2ccnc3[nH]c(-c4cccc(CN(C)C)c4)cc23)c(-c2ccc(NC(=O)N(C)C)cc2)n1	-82*
Cc1oc(-c2ccc(OC(C)C)cc2)nc1Cn1nnc(C(=O)Nc2cccc(Cl)c2C)c1C	-118*
Cc1cnc(N2CCC3(CCCN(c4nncs4)C3)C2)nc1 (centres undefined)	0
COc1c(C)cc(-c2csc(C(N)=O)c2)cc1C	-72*
Cc1ccc(-c2nc3cnccn3c2NCCC(=O)NC2CCN(C)CC2)cc1	53
COc1ccc2c(c1)NC1(CCN(C(=O)COc3ccc(F)cc3)CC1)c1cccn1-2	59
CC(=O)O[C@H]1C(=O)[C@@]2(C)C([C@H](OC(=O)c3ccccc3)[C@]3(O)C[C@H](OC(=O)[C@H](O)[C@@H](NC(=O)c4ccccc4)c4ccccc4)C(C)=C1C3(C)C)[C@]1(OC(C)=O)CO[C@@H]1C[C@@H]2O (some centres undefined)	-79*
C[C@@H]1CN([C@@H](C)CO)S(=O)(=O)c2ccc(-c3ccncc3)cc2O[C@H]1CN(C)S(C)(=O)=O	72
O=C(NC(CO)C(=O)O)c1cncc(Br)c1 (centres undefined)	7
CC(C)CCN1C[C@H]2[C@H](C(=O)Nc3ccccc3)CCS(=O)(=O)[C@H]2C1	-94*
CCN(CC)c1ncnc2c1cnn2CC(=O)NCc1ccc(F)cc1	-94*
CN(C)C(=O)c1cn(-c2nc(CNc3cccnc3)c3ccccn23)cn1	42
CC(C)CCN1C[C@]23CN(C(=O)c4ccn[nH]4)C[C@@H](C[C@H]2S1(=O)=O)O3	-32
CCS(=O)(=O)N1CCC(n2cccn2)c2cc(NCC3CC3)ccc21 (centres undefined)	-8
COc1ccccc1Nc1nnns1	12
COCC(=O)N1C[C@@H](C)[C@H](OC)CN(C)C(=O)c2ccc(NC(=O)c3ccc(-c4ccccc4)cc3)cc2OC[C@H]1C	-103*
Cc1nc(CC(=O)N2CCC(c3ccccc3C(=O)O)C2)cs1 (centres undefined)	31
COc1ccc(-n2nc3cc(C)c(NC(=O)c4ccccc4)cc3n2)cc1	-12
